Experimental data as given in PubChem BioAssay (NCI).
About 79,000 compounds went through this panel and 15% of them were active in at least one assay; those are over-represented in the sample as a whole. A number with no mark means an inactive call. Calls of active or inactive are those of the source. Rule as the data show it: active = growth inhibition above about 70%; inactive = the rest.

Experiments:
[1] = NCI Yeast Anticancer Drug Screen. Data for the rad50 strain (AID 155);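 also: 0% = growth of vehicle-only cultures of the same strain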; conditions: S. cerevisiae rad50 strain growth inhibition, active compounds read high
Method in brief: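 Cells are treated with compound, grown, and their growth is then scored against vehicle-only cultures of the same repair-deficient yeast strain.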

[2] = NCI Yeast Anticancer Drug Screen. Data for the mec2-1 strain (AID 157); conditions: S. cerevisiae mec2-1 strain, active compounds read high
Method in brief: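 Growth inhibition is read against vehicle-treated controls after compound exposure of the mec2-1 yeast strain, which is defective in DNA damage repair or cell cycle control.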

[3] = NCI Yeast Anticancer Drug Screen. Data for the sgs1 mgt1 strain (AID 161);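 also: 0% = growth of cultures given vehicle only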; conditions: S. cerevisiae sgs1 mgt1 strain, active compounds read high
Method in brief: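 Compounds are added to genetically altered yeast, and growth is compared with cultures given vehicle alone to give percent inhibition.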

[4] = NCI Yeast Anticancer Drug Screen. Data for the cln2 rad14 strain (AID 165);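 also: 0% = growth equal to vehicle treated cultures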; conditions: S. cerevisiae cln2 rad14 strain, active compounds read high
Method in brief: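 Growth inhibition, relative to vehicle-treated controls, is the read-out. The test organism is a yeast strain with defined genetic alterations, cln2 rad14.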

[5] = NCI Yeast Anticancer Drug Screen. Data for the bub3 strain (AID 167); conditions: S. cerevisiae bub3 mutant strain, active compounds read high
Method in brief: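 Part of a panel of yeast mutants defective in DNA damage repair or cell cycle regulation. Each strain is grown with compound, and inhibition is calculated relative to solvent-treated cultures.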

[6] = NCI Yeast Anticancer Drug Screen. Data for the mlh1 rad18 strain (AID 175); conditions: S. cerevisiae mlh1 rad18 strain growth inhibition, active compounds read high
Method in brief: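 Cells of a genetically altered yeast strain, deficient in DNA damage repair, were treated with compound. Their growth was then compared with that of vehicle-treated cultures to give inhibition.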

[7] = at 5.0 µM (retest, dose inferred, filed as 0.5)
[8] = at 50.0 µM (retest, dose inferred, filed as 5.0)

SMILES | growth inhibition [1, 7] | growth inhibition [1, 8] | growth inhibition ([1]; at 50.0 µM) | growth inhibition [2, 7] | growth inhibition [2, 8] | growth inhibition ([2]; at 50.0 µM) | growth inhibition [3, 7] | growth inhibition [3, 8] | growth inhibition ([3]; at 50.0 µM) | growth inhibition [4, 7] | growth inhibition [4, 8] | growth inhibition ([4]; at 50.0 µM) | growth inhibition [5, 7] | growth inhibition [5, 8] | growth inhibition ([5]; at 50.0 µM) | growth inhibition [6, 7] | growth inhibition [6, 8] | growth inhibition ([6]; at 50.0 µM)
CCOC(=O)C(CCOC)C(=O)OCC | 4% | 81% (active) | 73.3% (active) | 0% | 30% | 70.9% (active) | 1% | 46% | 43.9% | 3% | 65% | 41.8% | 1% | 48% | 95.7% (active) | 5% | 72% (active) | 43.6%
COc1ccccc1NC(=O)/C(=C/n1c(=S)sc2ccccc21)C(C)=O | -19% | 14% | 38.3% | -19% | 14% | 48% | 7% | 20% | 63.6% | 11% | 17% | 64.2% | -9% | 30% | 29.5% | -14% | 14% | 47%
CC(C)(Cl)C(Cl)CC/C(CBr)=C(\Cl)CCl (configuration not stated) | 28% | 98% (active) | 86.7% (active) | 19% | 98% (active) | 89.9% (active) | 14% | 100% (active) | 91.5% (active) | 26% | 98% (active) | 88.2% (active) | 27% | 100% (active) | 88.2% (active) | 21% | 98% (active) | 1.35%
CC1(C)C(=O)N(CCCCCCN2C(=O)C(C)(C)c3ccccc32)c2ccccc21 | 20% | 20% | 79.5% (active) | 4% | 4% | 78% (active) | 5% | 5% | 81.5% (active) | -11% | -11% | 83.5% (active) | 12% | 12% | 73.2% (active) | 3% | 3% | 78.5% (active)
Cc1cc(N(CCOS(C)(=O)=O)CCOS(C)(=O)=O)ccc1C=Nc1ccc(-c2csc(-c3ccc(Br)cc3)n2)cc1 | 49% | 91% (active) | 95.5% (active) | 47% | 95% (active) | 94.2% (active) | 48% | 95% (active) | 81.9% (active) | 37% | 88% (active) | 89.5% (active) | 11% | 85% (active) | 76.9% (active) | 88% (active) | 96% (active) | 96.7% (active)
COC(=O)c1ccccc1NC(=O)C(=O)Cc1nc2c3c(ccc2[nH]c1=O)C(=O)c1ccccc1C3=O | 35% | 98% (active) | 85.4% (active) | 12% | 99% (active) | 25.8% | 6% | 99% (active) | 16.2% | 5% | 98% (active) | -26.9% | 6% | 99% (active) | 16.3% | 16% | 66% | 66.6%
S=c1sc2ccccc2n1CNc1ccccc1 | -2% | 14% | 64.9% | 0% | 7% | 68.1% | 2% | 53% | 72.2% (active) | -5% | -10% | -40.6% | -1% | 18% | 74.3% (active) | 5% | -11% | 69.3%
CCCCCCCCCCCCCCCC[N+](C)(C)CCl | 99% (active) | 100% (active) | 85.6% (active) | 99% (active) | 100% (active) | 89.7% (active) | 99% (active) | 100% (active) | 82.2% (active) | 99% (active) | 99% (active) | 89% (active) | 99% (active) | 100% (active) | 87.3% (active) | 99% (active) | 100% (active) | 80.1% (active)
FC(F)(F)c1ccccc1NC(=S)SCc1ccc2c(c1)OCO2 | 7% | 95% (active) | 98.8% (active) | 8% | 98% (active) | 99% (active) | 1% | 97% (active) | 99% (active) | 2% | 96% (active) | 98% (active) | 3% | 95% (active) | 98.3% (active) | 1% | 96% (active) | 99% (active)
